These results are taken from PubChem BioAssay.

This experiment deals with Epidermal growth factor receptor (Homo sapiens) (UniProt P00533). Put plainly: compounds binding epidermal growth factor receptor – biochemical, small-molecule microarray, 635 nm fluorescence, primary screen (AID 1104).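 Also: score merges 667 nm emission intensity with spot signal to noise over triplicate slides.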 The conditions noted are these: EGFR binding, higher = more signal.
Epidermal growth factor receptor (Homo sapiens), sequence (P00533 whole entry, looked up): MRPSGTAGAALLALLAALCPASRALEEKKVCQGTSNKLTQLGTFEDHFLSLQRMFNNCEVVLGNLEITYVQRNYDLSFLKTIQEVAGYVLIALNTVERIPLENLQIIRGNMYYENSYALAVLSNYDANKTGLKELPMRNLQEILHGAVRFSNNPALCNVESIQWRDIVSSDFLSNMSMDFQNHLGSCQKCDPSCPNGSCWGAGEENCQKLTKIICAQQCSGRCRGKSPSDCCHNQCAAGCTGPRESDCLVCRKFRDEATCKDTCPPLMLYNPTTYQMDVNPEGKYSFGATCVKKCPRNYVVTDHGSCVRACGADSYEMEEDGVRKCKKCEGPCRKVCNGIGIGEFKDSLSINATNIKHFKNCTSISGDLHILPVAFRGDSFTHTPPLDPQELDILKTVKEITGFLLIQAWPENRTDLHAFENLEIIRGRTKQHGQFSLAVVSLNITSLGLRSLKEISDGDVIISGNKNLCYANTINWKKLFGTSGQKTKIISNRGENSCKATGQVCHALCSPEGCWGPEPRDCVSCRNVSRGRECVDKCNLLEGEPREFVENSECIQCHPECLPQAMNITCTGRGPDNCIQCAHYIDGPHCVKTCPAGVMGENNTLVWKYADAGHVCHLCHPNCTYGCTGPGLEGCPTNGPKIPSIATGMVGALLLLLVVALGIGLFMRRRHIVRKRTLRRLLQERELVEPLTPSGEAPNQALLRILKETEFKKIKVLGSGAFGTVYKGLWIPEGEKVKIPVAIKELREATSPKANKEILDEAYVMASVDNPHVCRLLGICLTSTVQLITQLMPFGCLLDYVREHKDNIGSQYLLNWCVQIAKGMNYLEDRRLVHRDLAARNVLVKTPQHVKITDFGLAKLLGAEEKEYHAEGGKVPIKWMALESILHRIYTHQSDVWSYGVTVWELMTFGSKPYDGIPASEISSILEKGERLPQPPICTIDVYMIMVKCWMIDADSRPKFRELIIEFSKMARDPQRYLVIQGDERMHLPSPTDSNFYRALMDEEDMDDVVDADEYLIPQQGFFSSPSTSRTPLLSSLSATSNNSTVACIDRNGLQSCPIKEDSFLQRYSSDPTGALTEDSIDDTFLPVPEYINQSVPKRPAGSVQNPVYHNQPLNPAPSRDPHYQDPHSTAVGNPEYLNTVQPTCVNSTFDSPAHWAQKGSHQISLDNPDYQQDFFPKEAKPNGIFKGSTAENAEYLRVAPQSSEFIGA
Consider `COCCOC(=O)N1C(=O)[C@@]2(c3cc(C#CCCO)ccc31)[C@H](C(=O)N1CCCCCCC1)[C@H]1C(=O)O[C@H](c3ccccc3)[C@H](c3ccccc3)N1[C@@H]2c1ccc(OCCO)cc1`, for which the composite z-score was 1.59.

As to `C=CC[C@@]12N=C(c3ccc(OCCCO)cc3)O[C@@H]1c1ccccc1N(C)C2=O`, the composite z-score was found to be 0.166. Next, `O=C1C2C=CC(C(O)Cc3ccccc3)N(n3cnnc3)C2C(=O)N1Cc1ccccc1` (stereo unspecified): -0.216; `CCN(CC)c1ccc(N2CC=CC34O[C@@H]5C=CCCOC(=O)C5[C@H]3C(=O)N(CCCCCCO)[C@@H]4C2=O)cc1` (stereo partly specified): -0.661; `O=C1c2ccccc2[C@](Cc2ccccc2I)(C(=O)NCCN2CCOCC2)[C@H](c2ccc(CO)cc2)N1C1CCCCC1`: 0.499. `[N-]=[N+]=Nc1ccccc1[C@@H]1OC(c2ccc(OCCCO)cc2)=N[C@]1(CCS(=O)(=O)c1ccccc1)C(N)=O`: the composite z-score amounted to 0.0129. On to `CN(C)C(=O)[C@@]1(CCS(=O)(=O)c2ccccc2)COC(c2ccc(OCCCO)cc2)=N1`, for which the composite z-score worked out at 0.0041. Next, `CC(C)C[C@@H]1NC(=O)[C@@H]2C[C@H](C(=O)O)[C@H](c3cccc(OCCO)c3)N2C1=O`: -0.242. Next, `CCOC(=O)C[C@H]1[C@H](OC(=O)c2ccc(-c3ccccc3)cc2)[C@@H](NC(=O)Cc2ccc(OC)cc2)c2cc(OCCCO)ccc2N1C(=O)c1ccccc1`: -0.165.

`C=C(CCCC)/C(=C/C[C@H](OC(C)=O)c1ccccc1OCCO)c1cc(C(=O)OC)ccc1OC` had a composite z-score of -0.184.

For `C=CCC(OC(C)=O)[C@@H]1[C@@H](N(Cc2ccc(-c3ccccc3)cc2)C(=O)c2cccc3ccccc23)c2cc(OCCCO)ccc2N1C(=O)c1ccc(-c2ccccc2)cc1` (stereo partly specified), the composite z-score is -0.192. The same measure for `Cc1ccc(S[C@]2(C(=O)NCCCN(C)C)CC(=O)N(Cc3cc(C(F)(F)F)cc(C(F)(F)F)c3)[C@@H]2c2ccc(CO)cc2I)cc1`: -1.18. For the compound `CCC[C@@H]1C[C@@]1(CCC)[C@@H](NC(=O)c1ccccc1)c1cccc(Cl)c1`, the composite z-score is 0.446.

Turning to `COc1ccccc1CN1C(=O)c2ccccc2[C@@]2(Cc3ccccc3N(CC(C)C)C2=O)[C@@H]1c1ccc(CO)cc1`, the composite z-score is -0.284. Next, `Cc1ccc(N2C(=O)c3ccccc3[C@@H](C(=O)NC3CC3)[C@@H]2c2ccc(CO)cc2)nc1`: -1.58. The compound `C=C[C@H](CO[Si](CC)(CC)CC)N(Cc1ccc(OC(C)=O)c(OC)c1)S(=O)(=O)c1ccc(Br)cc1` registered a composite z-score of 0.275. Next, `O=C1NC(=O)C2C1C=CC(C(O)c1cc(C(F)(F)F)cc(C(F)(F)F)c1)N2Nc1ccccn1` (stereo unspecified): 0.22; `C[N+](C)(C)CCCC[C@@H]1NC(=O)[C@H]2C[C@@H](C(=O)NCCCCCCNC(=O)CS)[C@@H](c3cccc(OCCO)c3)N2C1=O`: -1.06.

Take `CC(C)NC(=O)[C@@H]1c2ccccc2C(=O)N(C2Cc3ccccc3C2)[C@H]1c1ccc(CO)cc1`: the composite z-score is -0.477. The same measure for `C=C(CC1([C@@H](NP(=O)(c2ccccc2)c2ccccc2)[C@H]2C[C@@H]2CCCC)CC1)c1ccccc1`: 0.243; for `CCOC(=O)C[C@H]1[C@H](OC(=O)c2ccc(C(=O)c3ccccc3)cc2)[C@@H](NC(=O)c2ccc3ccccc3n2)c2cc(OCCCO)ccc2N1C(=O)c1ccccc1`: -0.278; for `O=C1C[C@@](C(=O)NCCN2CCOCC2)(c2ccc([N+](=O)[O-])cc2)[C@@H](c2ccc(CO)cc2)N1CC12CC3CC(CC(C3)C1)C2`: 0.86. The same measure for `CC(C)=CCN[C@H](CO)c1ccccc1`: 0.149; for `COC(=O)[C@@]1(Cc2ccc(OC)cc2)[C@H]2c3cc(C(=O)N(C)C)n(C)c3C[C@H]2CN1C(=O)c1ccccc1`: 0.534. Next, `CN1C(=O)C2C=CC(C(O)c3ccc([N+](=O)[O-])cc3)N(N3CCCCC3)C2C1=O` (stereo unspecified): 0.4; `CC(=O)n1cc(C(O)C2C=CC3C(=O)N(c4ccccc4)C(=O)C3N2Nc2ccc([N+](=O)[O-])cc2)c2ccccc21` (stereo unspecified): -0.142.

For the compound `O=C(c1ccccc1)N1Cc2ccccc2C[C@@]2(COC(c3ccc(OCCCO)cc3)=N2)C1=O`, the composite z-score was determined as 0.0545.

As to `O=C(c1ccccc1)N1C(=O)[C@]2(COC(c3ccc(OCCCO)cc3)=N2)Cc2ccccc21`, the composite z-score is 0.218. `CCCC[C@@H]1C[C@H]1[C@@H](NC(=O)c1ccccc1)c1ccc(C(=O)OC)cc1` returned a composite z-score of -1.38.

The compound `COc1cc2c(cc1O)C(C1CC1)N(Cc1sc3ccccc3c1Cl)CC2` (stereo unspecified) registered a composite z-score of -0.0122. Next, `O=C1N(Cc2ccccc2)c2ccccc2[C@@H]2OC(c3ccc(OCCCO)cc3)=N[C@]12CCS(=O)(=O)c1ccccc1`: -0.24.
